PubChem BioAssay (NCATS)
Records with an inconclusive call do not appear. Activity calls are given as the source filed them. Calls come from the whole dose curve; as a rule, active = well fitted curve in the direction sought with a large enough effect; inconclusive = small, poorly fitted or top-dose-only effect, or another doubt; inactive = no such curve, though single readings can be large; an effect the other way counts as inactive or inconclusive.

How the values were obtained:
WaGa = experiment: qHTS assay to identify novel small-molecules to repurpose for Merkel cell carcinoma treatment (AID 1296009); details: MCC and control cell lines, CellTiter-Glo viability, 72 h; series mostly up to 46 µM; note: nearly all actives have a fitted effect of over 60% in size
Procedure, shortened: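 CellTiter-Glo luminescence after 72 hr compound exposure at 37 degree celsius gave cell viability. Libraries NPC and MIPE were run as 8- and 11-point dose responses; RLUs normalized to DMSO (negative) and no-cell (cytotoxicity) controls.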

C33A = experiment: Primary qHTS to identify gynecologic anti-cancer compounds using libraries of approved drugs and bioactive compounds (AID 1345084); details: Gynecologic cancer cell panel viability, ATPlite luminescence, 48 h; series mostly up to 57.5 µM; note: nearly all actives have a fitted effect of over 55% in size
Procedure, shortened: (§1)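 Cells, 1,000 per well, plated 16 h, then exposed 48 h at 37 C to compounds. Viability by ATPlite luminescence after 15 min at room temperature.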

CAOV3 = experiment: as above; details: Gynecologic cancer cell panel viability, ATPlite luminescence, 48 h; series mostly up to 57.5 µM
Procedure, shortened: as §1

CASKI = experiment: as above; details: Gynecologic cancer cell panel viability, ATPlite luminescence, 48 h; series mostly up to 57.5 µM
Procedure, shortened: as §1

Es-2 = experiment: as above; details: Gynecologic cancer cell panel viability, ATPlite luminescence, 48 h; series mostly up to 57.5 µM
Procedure, shortened: as §1

HeLa = experiment: as above; details: Gynecologic cancer cell panel viability, ATPlite luminescence, 48 h; series mostly up to 57.5 µM
Procedure, shortened: as §1

JEG-3 = experiment: as above; details: Gynecologic cancer cell panel viability, ATPlite luminescence, 48 h; series mostly up to 57.5 µM
Procedure, shortened: as §1

OV90 = experiment: as above; details: Gynecologic cancer cell panel viability, ATPlite luminescence, 48 h; series mostly up to 57.5 µM
Procedure, shortened: as §1

PA-1 = experiment: as above; details: Gynecologic cancer cell panel viability, ATPlite luminescence, 48 h; series mostly up to 57.5 µM
Procedure, shortened: as §1

Hek293T = experiment: as above; details: Gynecologic cancer cell panel viability, ATPlite luminescence, 48 h, control line for the selectivity index; series mostly up to 57.5 µM
Procedure, shortened: as §1

Measured: Potency

OC[C@@H](O)[C@@H](O)[C@H](O)[C@H](O)CO
not listed: Hek293T
inactive: all other assays above

CC(=O)OCC(=O)[C@@]1(O)CC[C@H]2[C@@H]3CCC4=CC(=O)C=C[C@]4(C)[C@@]3(F)[C@@H](O)C[C@@]21C
not listed: CAOV3
inactive: all other assays above

Cc1cccc(C(=O)O)c1O
not listed: Es-2 | HeLa | Hek293T
inactive: all other assays above

CCCCOC(=O)c1ccc(N)cc1
inactive: all assays above

CCCCCCCCCCCCCCCCC(C(=O)O)C(O)(CC(=O)O)C(=O)O (configuration not stated)
not listed: Hek293T
inactive: all other assays above

O=C(NCN1CCOCC1)c1cnccn1
inactive: all assays above

O=C(O)CCCCC1CCSS1 (configuration not stated)
not listed: CAOV3
inactive: all other assays above

CCN[C@H]1CN(CCCOC)S(=O)(=O)c2sc(S(N)(=O)=O)cc21
not listed: CAOV3 | PA-1
inactive: all other assays above

COc1ccc(C(=O)N2CCN(CC(=O)N3CCOCC3)CC2)cc1
inactive: all assays above

CNCc1ccccc1
not listed: JEG-3 | OV90
inactive: all other assays above

COc1ccccc1OCC(O)CO (configuration not stated)
not listed: CAOV3
inactive: all other assays above

Cc1cc(=O)[nH]c(=S)[nH]1
not listed: CAOV3
inactive: all other assays above

O=C(O)[C@@H]1[C@H]2C[C@H]3c4[nH]c5ccccc5c4CCN3C[C@@H]2CC[C@@H]1O
not listed: OV90
inactive: all other assays above

CCCOC(=O)c1ccc(N)cc1
not listed: CASKI
inactive: all other assays above

NC(=O)N[C@@H](CCC(=O)O)C(=O)O
not listed: HeLa | PA-1
inactive: all other assays above

CC(=O)Oc1cccc(O)c1
not listed: OV90
inactive: all other assays above

CCOc1ccccc1O[C@H](c1ccccc1)[C@H]1CNCCO1
inactive: all assays above

O=C(O)c1ccc(OCCCOc2ccc(C(=O)O)cc2)cc1
not listed: CAOV3
inactive: all other assays above

COc1ccc2cc(CCC(C)=O)ccc2c1
not listed: JEG-3 | OV90 | Hek293T
inactive: all other assays above

COC(=O)c1ccccc1C(=O)c1ccc(OCCN2CCCCC2)cc1
not listed: JEG-3 | OV90
inactive: all other assays above

Cc1ccc(S(=O)(=O)NC(=O)NC2CCCCC2)cc1
inactive: all assays above

C1CCN2C[C@@H]3C[C@@H](CN4CCCC[C@@H]34)[C@H]2C1
not listed: OV90
inactive: all other assays above

Cc1c(C(=O)NCCO)[n+](=O)c2ccccc2n1[O-]
not listed: CAOV3
inactive: all other assays above

OC(CCN1CCCC1)(c1ccccc1)C1CCCCC1 (configuration not stated)
not listed: OV90
inactive: all other assays above

NS(=O)(=O)c1cc(-c2nn[nH]n2)c(NCc2cccs2)cc1Cl
not listed: OV90
inactive: all other assays above

O=C(O)CCC(=O)O
inactive: all assays above

O=C(c1ccccc1)C(O)c1ccccc1 (configuration not stated)
not listed: CAOV3
inactive: all other assays above

CCc1cccc(CC)c1NC(=O)CN(CC(=O)O)CC(=O)O
not listed: CAOV3
inactive: all other assays above

O=C(CN1CCNCC1)NC1CCCCC1
not listed: CAOV3
inactive: all other assays above

NNC(=O)CP(=O)(c1ccccc1)c1ccccc1
not listed: CAOV3
inactive: all other assays above

COc1ccc(C(=O)NCc2ccc(OCCN(C)C)cc2)cc1OC
not listed: CAOV3
inactive: all other assays above

CCOc1ccc(C(=O)OCCN(CC)CC)cc1
not listed: CAOV3
inactive: all other assays above

COc1ccc(NS(=O)(=O)c2ccc(N)cc2)nn1
not listed: CAOV3 | OV90
inactive: all other assays above

C[N+](C)(C)CC[N+]1(C)Cc2c(Cl)c(Cl)c(Cl)c(Cl)c2C1
not listed: CAOV3
inactive: all other assays above

O=C(O)COC(=O)Cc1ccccc1Nc1c(Cl)cccc1Cl
not listed: CAOV3
inactive: all other assays above

CC(C(=O)O)c1ccc2c(c1)Cc1cccnc1O2 (configuration not stated)
not listed: CAOV3
inactive: all other assays above

O=c1[nH]c(=O)n([C@H]2C[C@H](O)[C@@H](CO)O2)cc1I
not listed: CAOV3
inactive: all other assays above

O=C(O)c1cc(=O)c2ccccc2o1
not listed: CAOV3
inactive: all other assays above

CC1(c2ccccc2)OC(C(=O)O)=CC1=O (configuration not stated)
not listed: CAOV3 | PA-1 | Hek293T
inactive: all other assays above

O=C(O)C(S)C(S)C(=O)O (configuration not stated)
not listed: CAOV3
inactive: all other assays above

CCCCCC(N)=O
not listed: CAOV3
inactive: all other assays above

C[C@@H](N)C(=O)O
not listed: CAOV3
inactive: all other assays above

CC(=O)[C@@]1(O)CC[C@H]2[C@@H]3C[C@H](C)C4=CC(=O)C=C[C@]4(C)[C@@]3(F)[C@@H](O)C[C@@]21C
not listed: CAOV3
inactive: all other assays above

Cc1ccc2c(c1)c1c3n2CCNC3CCC1 (configuration not stated)
not listed: CAOV3
inactive: all other assays above

NCC1CCC(C(=O)Oc2ccc(CCC(=O)O)cc2)CC1 (configuration not stated)
not listed: CAOV3
inactive: all other assays above

CCCCCOC(=O)Nc1nc(=O)n([C@@H]2O[C@H](C)[C@@H](O)[C@H]2O)cc1F
not listed: CAOV3
inactive: all other assays above

O=C(NCCCN1CCOCC1)c1ccc(Cl)cc1
not listed: CAOV3
inactive: all other assays above

Cc1cc(-n2nc3ccc(Cl)cc3n2)c(O)c(C(C)(C)C)c1
not listed: CAOV3
inactive: all other assays above
